According to PubChem BioAssay (NCATS):
Results filed as inconclusive are left out. Unmarked numbers belong to inactive results. Active and inactive are the calls of the source. Calls come from the whole dose curve; as a rule, active = well fitted inhibition curve with a large enough effect; inconclusive = small, poorly fitted or top-dose-only effect; inactive = flat fitted curve, though single readings scatter.

Each compound was assayed against Voltage-gated inwardly rectifying potassium channel KCNH2 (Homo sapiens) (UniProt Q12809) (assay: qHTS Assay for Small Molecule Inhibitors of the Human hERG Channel Activity (AID 588834;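 note: lower thallium flux fluorescence means stronger hERG block; nearly all actives have a fitted effect of over 50% in size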; for activity change, negative = inhibition: top concentration of the series differs between compounds)). Details: U2OS BacMam hERG, FluxOR thallium flux fluorescence; series mostly up to 46.1 µM; activity change, negative = inhibition: at the top concentration.
Procedure, shortened: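 In hERG-transduced U2OS cells, dye-loaded for 1 hr at room temperature in dark, test compounds incubated 10 min at 37 °C before thallium stimulation. AC50 values derived by Hill modelling of concentration-response.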
% is set by controls: 0 for no effect and ±100 for the full control effect; potency is the fitted concentration of half-maximal effect.

Sequence of Voltage-gated inwardly rectifying potassium channel KCNH2 (Homo sapiens) (Q12809 whole entry, looked up): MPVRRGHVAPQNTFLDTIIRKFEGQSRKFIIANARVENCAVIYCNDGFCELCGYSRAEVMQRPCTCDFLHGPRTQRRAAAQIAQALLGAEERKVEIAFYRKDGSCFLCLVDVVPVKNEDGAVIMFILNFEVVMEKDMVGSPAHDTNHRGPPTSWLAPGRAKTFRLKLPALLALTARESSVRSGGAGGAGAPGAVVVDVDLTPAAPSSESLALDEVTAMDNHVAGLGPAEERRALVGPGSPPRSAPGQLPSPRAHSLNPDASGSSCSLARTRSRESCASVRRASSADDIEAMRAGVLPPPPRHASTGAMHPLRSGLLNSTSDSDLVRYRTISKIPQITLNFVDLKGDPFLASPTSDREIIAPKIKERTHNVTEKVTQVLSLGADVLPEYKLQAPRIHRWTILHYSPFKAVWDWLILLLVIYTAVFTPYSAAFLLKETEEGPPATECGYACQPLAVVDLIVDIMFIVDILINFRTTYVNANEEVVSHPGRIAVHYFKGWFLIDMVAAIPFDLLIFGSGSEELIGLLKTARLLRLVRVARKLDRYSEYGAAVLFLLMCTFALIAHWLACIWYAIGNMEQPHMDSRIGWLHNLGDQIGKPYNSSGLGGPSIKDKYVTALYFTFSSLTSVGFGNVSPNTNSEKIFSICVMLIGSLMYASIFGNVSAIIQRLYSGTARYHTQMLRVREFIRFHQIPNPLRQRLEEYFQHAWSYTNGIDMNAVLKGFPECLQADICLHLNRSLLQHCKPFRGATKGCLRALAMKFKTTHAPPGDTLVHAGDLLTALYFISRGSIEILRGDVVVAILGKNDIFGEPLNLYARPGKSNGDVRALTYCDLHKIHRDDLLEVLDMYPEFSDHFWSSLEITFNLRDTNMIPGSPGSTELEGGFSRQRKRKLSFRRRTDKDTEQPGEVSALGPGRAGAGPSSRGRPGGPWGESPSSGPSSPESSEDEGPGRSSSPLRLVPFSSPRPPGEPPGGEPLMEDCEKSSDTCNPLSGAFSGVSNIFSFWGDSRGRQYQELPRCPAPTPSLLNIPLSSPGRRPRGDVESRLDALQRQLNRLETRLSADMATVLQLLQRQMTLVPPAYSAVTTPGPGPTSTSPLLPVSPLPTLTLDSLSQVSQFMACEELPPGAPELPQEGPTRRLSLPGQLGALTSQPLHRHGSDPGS

Structure (SMILES) | Potency | activity change, negative = inhibition
O=C(CCN1CCN2CCCC2C1)N1c2ccccc2Sc2ccc(Cl)cc21 (stereo not given) | 15.8 µM (active) | 
O=C(Oc1cccc2cccnc12)c1ccccc1 |  | 16.6%
CC(=C(CCOC(=O)C(C)C)SSC(CCOC(=O)C(C)C)=C(C)N(C=O)Cc1cnc(C)nc1N)N(C=O)Cc1cnc(C)nc1N |  | -37%
CCOC(=O)[C@H](CCc1ccccc1)N[C@@H](C)C(=O)N1[C@H](C(=O)O)C[C@@H]2CCC[C@@H]21 |  | 13.3%
O=C1OC(CN2CCOCC2)CN1/N=C/c1ccc([N+](=O)[O-])o1 (stereo not given) |  | 3.51% [at 20.6 µM]
OC[C@H]1O[C@@H](Oc2ccc(O)cc2)[C@H](O)[C@@H](O)[C@@H]1O |  | 13.1%
NC(N)=NN=C(/C=C/c1ccc([N+](=O)[O-])o1)/C=C/c1ccc([N+](=O)[O-])o1 | 0.0891 µM (active) | 
CCN(CC)CCOC(=O)C(Cc1cccc2ccccc12)CC1CCCO1 (stereo not given) | 7.94 µM (active) | 
CCNC(=O)/C=C/c1cccc(Br)c1 |  | 4.84%
NS(=O)(=O)c1ccc(Cl)c(S(N)(=O)=O)c1 |  | 8.84%
CC(=O)O[C@]1(C(C)=O)CC[C@H]2[C@@H]3C=C(C)C4=CC(=O)CC[C@]4(C)[C@H]3CC[C@@]21C |  | -8.48% [at 20.6 µM]
CC(C)[C@@H]1CC[C@@H](C)CC1=O |  | -19.7%
Nc1nc(-c2ccccc2)c(Br)c(=O)[nH]1 |  | 24.1%
CC(C)n1c(/C=C/[C@@H](O)C[C@@H](O)CC(=O)O)c(-c2ccc(F)cc2)c2ccccc21 |  | -2.4%
COc1ccc(C(=O)c2ccccc2O)c(O)c1 |  | 6.11% [at 20.6 µM]
CN(C)CCOC(=O)C(c1ccccc1)C1(O)CCCC1 (stereo not given) |  | 0.576%
N#CCC(=O)NN |  | -0.173%
COc1ccc(S(=O)(=O)N2c3ccc(Cl)cc3[C@@](O)(c3ccccc3Cl)[C@H]2C(=O)N2CCC[C@@H]2C(N)=O)cc1OC |  | -28.2%
NCCNC(=O)c1ccc(Cl)cn1 |  | -0.11%
CC(C)=CCOc1ccc(/C=C/C(=O)c2ccc(OCC=C(C)C)cc2OCC(=O)O)cc1 |  | -6.46%

Structure (SMILES) | Potency | activity change, negative = inhibition
CCN1CCCC(OC(=O)C(c2ccccc2)c2ccccc2)C1 (stereo not given) | 7.94 µM (active) | 
C[C@H]1O[C@@H](O[C@H]2CC[C@@]3(C)[C@H](CC[C@@H]4[C@@H]3C[C@@H](O)[C@]3(C)[C@@H](C5=CC(=O)OC5)CC[C@]43O)C2)C[C@H](O)[C@@H]1O[C@H]1C[C@H](O)[C@H](O[C@H]2C[C@H](O)[C@H](O[C@@H]3O[C@H](CO)[C@@H](O)[C@H](O)[C@H]3O)[C@@H](C)O2)[C@@H](C)O1 |  | 2.38%
Cc1cn([C@H]2C[C@H](F)[C@@H](CO)O2)c(=O)[nH]c1=O |  | 0.731%
CCCCC(CC)CN1CN(CC(CC)CCCC)CC(C)(N)C1 (stereo not given) | 4.47 µM (active) | 
CCc1oc2ccccc2c1C(=O)c1cc(I)c(O)c(I)c1 |  | -20.2%
CCC(Cc1c(I)cc(I)c(N)c1I)C(=O)O (stereo not given) |  | -6.31% [at 20.6 µM]
CC(O)Cn1cnc2c1c(=O)n(C)c(=O)n2C (stereo not given) |  | -3.74% [at 20.6 µM]
CN1CCN(C2=Nc3ccccc3Sc3ccc(Cl)cc32)CC1 | 14.1 µM (active) | 
O=C(O)C1(C(=O)O)CCC1.[NH2-].[NH2-].[Pt+2] |  | 8.06%
C[C@@]12C(=O)OC(=O)[C@]1(C)C1CCC2O1 |  | 2.73% [at 20.6 µM]
CC(=O)OCC1=C(C(=O)O)N2C(=O)[C@@H](NC(=O)CSc3ccncc3)[C@H]2SC1 | inactive | 
CCCCCCCCCCC[C@@H](C[C@@H]1OC(=O)[C@H]1CCCCCC)OC(=O)[C@H](CC(C)C)NC=O |  | -1.89%
CC(C(=O)O)c1cccc(Oc2ccccc2)c1 (stereo not given) |  | 4.48% [at 20.6 µM]
C#C[C@]1(O)CC[C@H]2[C@@H]3[C@H](C)CC4=C(CCC(=O)C4)[C@H]3CC[C@@]21C |  | 1.08%
O=C1c2cccc3c2[C@H](CCC3)CN1[C@@H]1CN2CCC1CC2 | 12.6 µM (active) | 
C=C1c2cccc(O)c2C(O)=C2C(=O)[C@]3(O)C(O)=C(C(N)=O)C(=O)[C@@H](N(C)C)[C@@H]3[C@@H](O)[C@H]12 |  | -7.67% [at 20.6 µM]
N/C(=N\N=C\c1ccc(Cl)cc1)N/N=C/c1ccc(Cl)cc1 | 3.55 µM (active) | 
C[C@@H](O)[C@H]1C(=O)N2C(C(=O)O)=C([C@H]3CCCO3)S[C@H]12 |  | -5.72%
CCO[C@@H]1O[C@H](C(COCc2ccccc2)OCc2ccccc2)[C@H](OCc2ccccc2)[C@H]1O (stereo not given in full) |  | -35.7% [at 20.6 µM]
CCC(CC)(CC(=O)Nc1cccc(/C=C/c2nc(C3CCC3)cs2)c1)C(=O)O |  | 14%
